Results: PubChem BioAssay
The source made the active and inactive calls.

Experiments:
[1] = tested on: PRMT1 (protein arginine N-methyltransferase 1); assay: small molecules binding arginine methyltransferase PRMT1 – biochemical, small-molecule microarray, 635 nm fluorescence, primary screen (AID 1088); settings: higher = more signal;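 also: binding of Prmt1 protein to compounds spotted on small-molecule microarray slides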
[2] = growth effects on S. cerevisiae YJM789 – YJM789 clinical isolate, OD600, 24 h, basal, primary screen (AID 1089); settings: higher = more signal, called active from +8 up or from −8 down;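 also: growth of clinical yeast isolate S. cerevisiae YJM 789 seeded 1000 cells per well; test concentration not given here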
[3] = S. pombe growth modifiers, basal conditions – strain 972, OD600, 24 h, no modulator, primary screen (AID 1090);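 also: basal condition with compound alone and no growth modifier present; test concentration not given here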; settings: S. pombe 972 growth, higher = more signal, called active from +8 up or from −8 down
[4] = budding yeast growth modifiers under rapamycin – strain BY4716, OD600, 96 h, primary screen (AID 1091); also: test concentration not given here; settings: S. cerevisiae BY4716 + rapamycin, higher = more signal, called active from +8 up or from −8 down
[5] = molecular target: Torsin-1A-interacting protein 2 (Homo sapiens) (UniProt Q8NFQ8); assay: small molecules binding lysate-expressed LULL1 – cell lysate, human LULL1 lysate, 635/667 nm fluorescence, primary screen (AID 1092); settings: small-molecule microarray, hLULL1 lysate binding, 635 nm fluorescence; higher = more signal;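 also: probe is lysate of COS7 cells overexpressing human LULL1; score merges per-feature 667 nm fluorescence with signal-to-noise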
Chain of Torsin-1A-interacting protein 2 (Homo sapiens) (Q8NFQ8 whole entry, looked up): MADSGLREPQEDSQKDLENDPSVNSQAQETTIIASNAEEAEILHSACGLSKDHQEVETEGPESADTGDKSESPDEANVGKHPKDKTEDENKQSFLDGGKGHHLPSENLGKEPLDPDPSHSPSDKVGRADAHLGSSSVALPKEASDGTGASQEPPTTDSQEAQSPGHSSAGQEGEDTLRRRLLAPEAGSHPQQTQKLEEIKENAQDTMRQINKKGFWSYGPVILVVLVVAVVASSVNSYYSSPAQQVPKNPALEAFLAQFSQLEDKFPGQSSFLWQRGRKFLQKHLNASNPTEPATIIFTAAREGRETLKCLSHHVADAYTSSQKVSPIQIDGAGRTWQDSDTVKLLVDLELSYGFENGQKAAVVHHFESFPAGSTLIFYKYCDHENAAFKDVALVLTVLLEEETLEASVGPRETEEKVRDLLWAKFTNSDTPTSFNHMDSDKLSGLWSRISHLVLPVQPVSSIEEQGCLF

[6] = optical density change of DRC41 E. coli – strain DRC41, OD650, 24 h, E. coli filamentation project, primary screen (AID 1093);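 also: MC1000 strain lacking acrAB efflux and sulA so SOS filamentation is blocked; test concentration not given here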; settings: E. coli DRC41 growth, higher = more signal, called active from +8 up or from −8 down
[7] = probe aLefty2 binding to arrayed compounds – biochemical, biotinylated probe, 635/667 nm fluorescence, primary screen (AID 1094); settings: small-molecule microarray, higher = more signal;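 also: score merges spot fluorescence near 667 nm with spot signal-to-noise ratio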
[8] = tested on: Noggin (protein binding on small-molecule microarray); assay: small molecules binding Noggin protein – biochemical, 635/667 nm fluorescence, primary screen (AID 1095); settings: 635 nm fluorescence, higher = more signal;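 also: score merges 667 nm feature fluorescence with signal to noise over triplicate slides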
[9] = molecular target: Neurogenic locus notch homolog protein 3 (Homo sapiens) (UniProt Q9UM47); assay: small molecules binding NOTCH3 protein – biochemical, 635/667 nm fluorescence, primary screen (AID 1096); settings: small-molecule microarray, 635 nm fluorescence, higher = more signal
Chain of Neurogenic locus notch homolog protein 3 (Homo sapiens) (Q9UM47 whole entry, looked up): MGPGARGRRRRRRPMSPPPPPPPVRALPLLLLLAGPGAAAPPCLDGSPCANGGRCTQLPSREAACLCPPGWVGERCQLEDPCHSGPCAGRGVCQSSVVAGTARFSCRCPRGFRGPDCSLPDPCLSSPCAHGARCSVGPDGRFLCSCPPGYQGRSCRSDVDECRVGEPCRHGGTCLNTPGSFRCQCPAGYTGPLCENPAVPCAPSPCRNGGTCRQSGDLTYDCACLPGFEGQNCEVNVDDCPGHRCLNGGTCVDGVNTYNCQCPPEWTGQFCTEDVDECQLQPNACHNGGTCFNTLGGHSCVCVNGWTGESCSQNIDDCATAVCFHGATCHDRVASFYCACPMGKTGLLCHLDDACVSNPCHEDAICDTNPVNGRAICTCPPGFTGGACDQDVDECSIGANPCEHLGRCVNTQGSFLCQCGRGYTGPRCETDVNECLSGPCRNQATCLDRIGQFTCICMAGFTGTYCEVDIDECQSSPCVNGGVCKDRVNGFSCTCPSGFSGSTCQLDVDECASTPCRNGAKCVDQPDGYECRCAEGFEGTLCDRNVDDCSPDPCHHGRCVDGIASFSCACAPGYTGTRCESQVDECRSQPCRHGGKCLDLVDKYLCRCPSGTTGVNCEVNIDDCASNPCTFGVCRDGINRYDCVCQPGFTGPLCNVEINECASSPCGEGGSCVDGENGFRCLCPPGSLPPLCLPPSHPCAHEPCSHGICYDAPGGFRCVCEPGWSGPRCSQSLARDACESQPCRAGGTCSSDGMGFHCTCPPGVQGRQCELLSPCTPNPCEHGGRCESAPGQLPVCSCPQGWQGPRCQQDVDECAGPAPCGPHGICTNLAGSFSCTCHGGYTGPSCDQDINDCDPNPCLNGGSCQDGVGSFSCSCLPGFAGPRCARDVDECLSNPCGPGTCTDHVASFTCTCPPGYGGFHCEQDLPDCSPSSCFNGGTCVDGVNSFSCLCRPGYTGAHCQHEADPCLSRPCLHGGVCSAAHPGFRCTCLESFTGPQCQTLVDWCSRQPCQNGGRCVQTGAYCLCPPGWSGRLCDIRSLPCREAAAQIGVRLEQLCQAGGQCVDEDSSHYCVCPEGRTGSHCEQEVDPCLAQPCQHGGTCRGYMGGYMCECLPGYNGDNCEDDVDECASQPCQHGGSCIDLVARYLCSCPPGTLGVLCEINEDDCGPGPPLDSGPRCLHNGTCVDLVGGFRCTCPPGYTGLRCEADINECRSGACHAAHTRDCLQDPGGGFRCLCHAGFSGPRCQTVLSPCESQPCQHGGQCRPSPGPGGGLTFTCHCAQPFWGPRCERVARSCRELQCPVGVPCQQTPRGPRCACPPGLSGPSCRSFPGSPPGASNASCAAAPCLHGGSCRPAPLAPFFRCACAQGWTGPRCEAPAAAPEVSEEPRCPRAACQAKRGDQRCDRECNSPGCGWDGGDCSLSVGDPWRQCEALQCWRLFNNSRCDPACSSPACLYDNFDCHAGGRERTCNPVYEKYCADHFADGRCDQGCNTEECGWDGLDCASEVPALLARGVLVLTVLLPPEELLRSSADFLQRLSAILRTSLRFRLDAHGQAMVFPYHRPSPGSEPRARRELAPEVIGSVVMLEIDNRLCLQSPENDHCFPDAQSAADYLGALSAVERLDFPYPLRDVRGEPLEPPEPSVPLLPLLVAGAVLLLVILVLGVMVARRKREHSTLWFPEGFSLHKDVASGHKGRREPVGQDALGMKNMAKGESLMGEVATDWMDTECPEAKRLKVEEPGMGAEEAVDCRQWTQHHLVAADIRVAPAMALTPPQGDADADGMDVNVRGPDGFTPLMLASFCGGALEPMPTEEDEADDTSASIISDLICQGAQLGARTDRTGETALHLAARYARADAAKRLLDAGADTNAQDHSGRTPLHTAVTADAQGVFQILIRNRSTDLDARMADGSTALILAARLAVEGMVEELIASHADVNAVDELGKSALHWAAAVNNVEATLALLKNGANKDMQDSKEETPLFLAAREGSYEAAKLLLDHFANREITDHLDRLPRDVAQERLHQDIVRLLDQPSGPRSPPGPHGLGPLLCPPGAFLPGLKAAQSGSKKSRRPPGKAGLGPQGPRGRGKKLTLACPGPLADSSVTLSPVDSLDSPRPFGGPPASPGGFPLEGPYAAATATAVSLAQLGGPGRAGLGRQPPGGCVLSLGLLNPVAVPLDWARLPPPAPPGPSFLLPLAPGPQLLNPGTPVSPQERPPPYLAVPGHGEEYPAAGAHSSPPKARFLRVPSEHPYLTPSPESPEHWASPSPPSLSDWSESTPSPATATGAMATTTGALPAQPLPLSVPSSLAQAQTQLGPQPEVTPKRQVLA

[10] = probe aEGFR binding to arrayed compounds – biochemical, biotinylated probe, 635/667 nm fluorescence, primary screen (AID 1097); settings: small-molecule microarray, higher = more signal;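 also: probe is a biotinylated anti-EGFR antibody binding compounds printed on slides; score combines fluorescence near 667 nm and signal to noise of each spot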
[11] = tested on: Plasmodium falciparum Sir2 (PF13_0152, Sir2A); assay: Plasmodium falciparum Sir2A binding compounds – biochemical, small-molecule microarray, 635 nm fluorescence, primary screen (AID 1098); settings: fluorescence 635 nm, higher = more signal;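 also: score merges spot fluorescence intensity with its signal-to-noise ratio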
[12] = probe aDKK1 binding to arrayed compounds – biochemical, biotinylated probe, 635/667 nm fluorescence, primary screen (AID 1099); settings: small-molecule microarray, higher = more signal;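 also: score merges 667nm spot fluorescence with signal to noise across triplicate slides; reference of the scale not given here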
[13] = probe aCHRDL2 binding to arrayed compounds – biochemical, biotinylated probe, 635/667 nm fluorescence, primary screen (AID 1100); settings: small-molecule microarray, higher = more signal
[14] = change in splice reporter luminescence, either direction, cell-based, HEK293, spliceosome inhibition project, primary screen (AID 1101); settings: HEK293 splicing luciferase reporter, 24 h, higher = more signal, called active from +8 up or from −8 down;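 also: HEK293 cells carrying a splicing-competent luciferase reporter gene; test concentration not given here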
[15] = molecular target: Fibroblast growth factor 10 (Homo sapiens) (UniProt O15520); assay: compounds binding fibroblast growth factor 10 – biochemical, small-molecule microarray, 635 nm fluorescence, primary screen (AID 1102); settings: FGF10 binding, fluorescence 635 nm, higher = more signal
Chain of Fibroblast growth factor 10 (Homo sapiens) (O15520 whole entry, looked up): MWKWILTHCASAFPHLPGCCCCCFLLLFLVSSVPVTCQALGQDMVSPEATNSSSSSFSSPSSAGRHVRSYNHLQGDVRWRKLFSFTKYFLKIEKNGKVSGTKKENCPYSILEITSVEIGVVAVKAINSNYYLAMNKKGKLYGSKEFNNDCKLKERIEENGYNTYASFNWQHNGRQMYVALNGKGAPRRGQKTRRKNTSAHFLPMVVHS

[16] = tested on: glycogen synthase kinase-3 (GSK3A per assay name; protocol says GSK3B); assay: compounds binding glycogen synthase kinase-3 – biochemical, small-molecule microarray, 635 nm fluorescence, GSK3A, primary screen (AID 1103); settings: fluorescence 635 nm, higher = more signal; also: the record names both GSK3A and GSK3B
[17] = molecular target: Epidermal growth factor receptor (Homo sapiens) (UniProt P00533); assay: compounds binding epidermal growth factor receptor – biochemical, small-molecule microarray, 635 nm fluorescence, primary screen (AID 1104); settings: EGFR binding, higher = more signal;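 also: score merges 667 nm emission intensity with spot signal to noise over triplicate slides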
Chain of Epidermal growth factor receptor (Homo sapiens) (P00533 whole entry, looked up): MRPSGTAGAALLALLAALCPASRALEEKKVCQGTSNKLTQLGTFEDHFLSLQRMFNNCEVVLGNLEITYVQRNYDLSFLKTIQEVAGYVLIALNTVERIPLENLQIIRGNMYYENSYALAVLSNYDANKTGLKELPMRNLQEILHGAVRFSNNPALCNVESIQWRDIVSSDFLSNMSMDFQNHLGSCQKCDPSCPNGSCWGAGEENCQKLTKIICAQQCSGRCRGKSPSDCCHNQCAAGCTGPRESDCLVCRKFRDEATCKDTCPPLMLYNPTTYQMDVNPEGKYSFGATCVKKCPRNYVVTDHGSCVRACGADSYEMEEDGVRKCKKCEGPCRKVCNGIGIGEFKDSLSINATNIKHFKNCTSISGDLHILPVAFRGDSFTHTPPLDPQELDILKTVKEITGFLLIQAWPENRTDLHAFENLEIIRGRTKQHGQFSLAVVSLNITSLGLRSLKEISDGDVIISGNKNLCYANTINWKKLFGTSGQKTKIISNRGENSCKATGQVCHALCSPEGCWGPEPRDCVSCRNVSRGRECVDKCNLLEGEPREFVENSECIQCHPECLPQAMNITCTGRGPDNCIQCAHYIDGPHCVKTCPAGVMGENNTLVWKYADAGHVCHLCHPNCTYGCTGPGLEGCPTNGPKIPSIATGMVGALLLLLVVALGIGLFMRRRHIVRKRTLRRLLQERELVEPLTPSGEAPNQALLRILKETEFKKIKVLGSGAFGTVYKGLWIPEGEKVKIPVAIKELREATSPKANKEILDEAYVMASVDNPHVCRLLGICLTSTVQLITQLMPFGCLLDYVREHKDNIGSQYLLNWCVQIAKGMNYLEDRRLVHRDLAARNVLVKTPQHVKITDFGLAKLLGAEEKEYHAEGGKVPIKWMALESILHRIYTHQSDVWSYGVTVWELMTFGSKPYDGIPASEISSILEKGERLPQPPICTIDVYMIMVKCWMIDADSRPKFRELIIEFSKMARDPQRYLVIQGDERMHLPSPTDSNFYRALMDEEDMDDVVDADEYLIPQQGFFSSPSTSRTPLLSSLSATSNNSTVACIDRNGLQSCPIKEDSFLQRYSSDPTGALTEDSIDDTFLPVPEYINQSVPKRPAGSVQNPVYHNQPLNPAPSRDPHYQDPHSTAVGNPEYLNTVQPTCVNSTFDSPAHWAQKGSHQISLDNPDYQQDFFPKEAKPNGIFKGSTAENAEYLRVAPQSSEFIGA

[18] = molecular target: Follistatin-related protein 3 (Homo sapiens) (UniProt O95633); assay: compounds binding follistatin-related protein 3 – biochemical, small-molecule microarray, 635 nm fluorescence, primary screen (AID 1105); settings: FSTL3 binding, higher = more signal;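 also: score merges emission near 667 nm and signal to noise per printed spot across three slides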
Chain of Follistatin-related protein 3 (Homo sapiens) (O95633 whole entry, looked up): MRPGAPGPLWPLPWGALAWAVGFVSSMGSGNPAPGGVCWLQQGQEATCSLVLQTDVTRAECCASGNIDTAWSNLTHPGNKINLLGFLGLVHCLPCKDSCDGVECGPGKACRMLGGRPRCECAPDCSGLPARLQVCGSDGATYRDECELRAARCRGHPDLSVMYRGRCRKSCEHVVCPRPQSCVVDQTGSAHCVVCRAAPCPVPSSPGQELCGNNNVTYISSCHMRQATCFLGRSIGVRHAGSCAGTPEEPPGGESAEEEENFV

[19] = molecular target: Dickkopf-related protein 1 (Homo sapiens) (UniProt O94907); assay: small molecules binding DKK1 protein – biochemical, small-molecule microarray, 635 nm fluorescence scan, primary screen (AID 1106); settings: higher = more signal;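 also: score merges emission near 667 nm with signal to noise over three replicate slides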
Chain of Dickkopf-related protein 1 (Homo sapiens) (O94907 whole entry, looked up): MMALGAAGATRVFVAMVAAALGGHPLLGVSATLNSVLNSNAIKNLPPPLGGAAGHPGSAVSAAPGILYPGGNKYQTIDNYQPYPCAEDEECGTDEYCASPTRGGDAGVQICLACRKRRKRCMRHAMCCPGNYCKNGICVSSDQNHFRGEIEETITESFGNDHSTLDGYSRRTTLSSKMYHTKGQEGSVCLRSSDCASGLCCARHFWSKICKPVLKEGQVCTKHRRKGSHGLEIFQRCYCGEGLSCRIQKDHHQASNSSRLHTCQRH

[20] = tested on: Inhibin beta A chain (activin A); assay: small molecules binding activin A – biochemical, small-molecule microarray, 635 nm fluorescence scan, primary screen (AID 1107); settings: INHBA, higher = more signal;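 also: mouse activin A protein probed at 4.33 µg/mL on printed slides; score merges bound-protein fluorescence near 667 nm with spot signal-to-noise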

Row | SMILES | composite z-score [1] | z-score [2] | z-score [3] | z-score [4] | composite z-score [5] | z-score [6] | composite z-score [7] | composite z-score [8] | composite z-score [9] | composite z-score [10] | composite z-score [11] | composite z-score [12] | composite z-score [13] | z-score [14] | composite z-score [15] | composite z-score [16] | composite z-score [17] | composite z-score [18] | composite z-score [19] | composite z-score [20]
1 | C=CCNC(=O)[C@@H]1[C@H]2C(=O)O[C@H](c3ccccc3)[C@H](c3ccccc3)N2[C@H](c2ccc(OCCO)cc2)[C@@]12C(=O)N(C(=O)OCCOC)c1ccc(C#CCCO)cc12 | 1.55 | -0.0915 (inactive) | 0.269 (inactive) | 4.08 (inactive) | 1.85 | 2.17 (inactive) | -0.0861 | 0.916 | 1.1 | -0.0088 | 1.12 | -0.0139 | 0.171 | -1.53 (inactive) | 0.637 | 1.28 | 0.635 | 1.24 | 0.646 | 0.63
2 | Cc1ccccc1C(O)C1C=CC2C(=O)N(c3ccccc3)C(=O)C2N1Nc1ccc([N+](=O)[O-])cc1 (stereo not given) | 1.45 | -0.715 (inactive) | 0.796 (inactive) | 2.67 (inactive) | 3.39 | 0.13 (inactive) | 0.0839 | 0.327 | 1.05 | 0.156 | 1.3 | 0.25 | 0.793 | -0.0433 (inactive) | 0.597 | 1.29 | 0.217 | 1.19 | 0.0125 | 0.816
3 | C=C[C@@H](OC)[C@H](OC(=O)Nc1ccc(SC)cc1)c1ccc(OCCO)cc1 | 1.13 | 0.456 (inactive) | -0.675 (inactive) | 0.0094 (inactive) | 2.11 | 0.0144 (inactive) | -0.057 | 0.822 | 0.82 | -0.039 | 1.4 | 0.0622 | 0.527 | 1.46 (inactive) | 0.887 | 0.64 | 0.419 | 0.839 | 0.444 | 0.0469
4 | COCCOC(=O)N1C(=O)[C@@]2(c3cc(C#CC4=CCCCC4)ccc31)[C@H](C(=O)N1CCCCCCC1)[C@H]1C(=O)O[C@H](c3ccccc3)[C@H](c3ccccc3)N1[C@@H]2c1ccc(OCCO)cc1 | 1.22 | 0.175 (inactive) | -0.534 (inactive) | 1.62 (inactive) | 0.973 | -0.909 (inactive) | 0.726 | 1.52 | 1.06 | 0.265 | 1.23 | 0.977 | 0.734 | -0.611 (inactive) | 1.03 | 1.17 | 0.825 | 1.23 | 0.835 | 1.43
5 | C=CC1c2cc(O)c(OC)cc2CCN1Cc1ccc([N+](=O)[O-])o1 (stereo not given) | -0.047 | 0.994 (inactive) | -0.61 (inactive) | 0.757 (inactive) | 2.77 | 0.694 (inactive) | 0.0761 | -0.273 | 0.606 | 0.0779 | 1.19 | 0.819 | 0.826 | -0.109 (inactive) | 0.367 | -0.128 | -0.841 | -0.15 | -0.641 | 0.87
6 | C=CCNC(=O)[C@@H]1[C@H]2C(=O)O[C@H](c3ccccc3)[C@H](c3ccccc3)N2[C@H](c2ccc(O)cc2)[C@@]12C(=O)Nc1ccc(C#CCC(C(=O)OC)C(=O)OC)cc12 | 1.55 | 1.66 (inactive) | 0.918 (inactive) | 1.12 (inactive) | 2.32 | -0.311 (inactive) | 0.0539 | 0.482 | 0.387 | -0.187 | 0.445 | 0.0989 | 0.181 | 0.246 (inactive) | 0.242 | 0.958 | -0.0617 | 0.544 | 0.317 | 0.595
7 | CCOC(=O)C1=CCN(S(=O)(=O)c2ccc(C)cc2)C1c1ccccc1 (stereo not given) | 1.03 | -1.76 (inactive) | -0.849 (inactive) | 0.318 (inactive) | 2.93 | -0.4 (inactive) | 0.38 | 0.216 | 0.821 | 0.227 | 0.494 | 0.129 | 0.221 | -0.377 (inactive) | 1.19 | 0.509 | 0.204 | 0.493 | 0.22 | 0.867
8 | COC(=O)C1=CC(CCCO)=CC(c2ccc(CN3CCCC3)cc2)N(Cc2cc3c(cc2Br)OCO3)C=C1C(=O)OC (stereo not given) | 1.57 | -0.622 (inactive) | -1.23 (inactive) | -0.371 (inactive) | 3.5 | -0.327 (inactive) | 0.639 | 0.719 | 1.01 | 0.481 | 1.16 | 1.12 | 0.986 | -0.967 (inactive) | 1.45 | 0.636 | 0.19 | 1.46 | 0.836 | 1.13
9 | C=CCN1C(=O)[C@]2(O[C@H](CCO)[C@@H]([Si](C)(C)c3ccc(OC)cc3)[C@@H]2C)c2cc(N3C(=O)COc4ccccc43)ccc21 | 1.53 | 1.81 (inactive) | 0.0538 (inactive) | 32.6 (active) | 1.29 | 1.64 (inactive) | -0.192 | 0.679 | 0.763 | -0.12 | 0.529 | -0.113 | 0.33 | -3.03 (inactive) | 0.74 | 0.195 | 0.0364 | 0.4 | -0.207 | 0.378
10 | O=C1O[C@H](c2ccccc2)[C@H](c2ccccc2)N2[C@H]1[C@@H](C(=O)N1CCCCCCC1)[C@]1(C(=O)Nc3ccc(C#CC4(O)CCCCCC4)cc31)[C@H]2c1ccccc1OCCO | 1.54 | 1.56 (inactive) | 0.462 (inactive) | 3.41 (inactive) | 5.1 | 1.04 (inactive) | 1.91 | 2.38 | 1.03 | 1.51 | 2.09 | 3.17 | 1.7 | -0.0867 (inactive) | 1.56 | 1.48 | 1.96 | 1.77 | 2.77 | 1.69
